# JMJD2A Tudor: JMJD2A Tudor domain (human) inhibition; AlphaScreen JMJD2A-Tudor / H3K4me3 peptide binding; Potency, µM (doses to about 114 µM), inactives show at the top dose activity change, negative = inhibition, usual class: inhibitors; 390,000 compounds, 4.4% hits; AID 504339; note: potency is the fitted concentration of half-maximal effect; % is set by controls: 0 for no effect and ±100 for the full control effect; nearly all actives have a fitted effect of over 50% in size
# Six1-Eya2 inh: blocks human Six1 binding to Eya2; Q15475+O00167; AlphaScreen GST-Six1/His-Eya2 binding, biochemical; hits give low values; activity change, % (test concentration not listed); 360,000 compounds, 0.56% hits; AID 651725; in the data active = activity change below about -65%; inconclusive = mostly about -30% to -63%; note: % is set by controls: 0 for no effect and ±100 for the full control effect
# Target sequence (O00167 whole entry, looked up): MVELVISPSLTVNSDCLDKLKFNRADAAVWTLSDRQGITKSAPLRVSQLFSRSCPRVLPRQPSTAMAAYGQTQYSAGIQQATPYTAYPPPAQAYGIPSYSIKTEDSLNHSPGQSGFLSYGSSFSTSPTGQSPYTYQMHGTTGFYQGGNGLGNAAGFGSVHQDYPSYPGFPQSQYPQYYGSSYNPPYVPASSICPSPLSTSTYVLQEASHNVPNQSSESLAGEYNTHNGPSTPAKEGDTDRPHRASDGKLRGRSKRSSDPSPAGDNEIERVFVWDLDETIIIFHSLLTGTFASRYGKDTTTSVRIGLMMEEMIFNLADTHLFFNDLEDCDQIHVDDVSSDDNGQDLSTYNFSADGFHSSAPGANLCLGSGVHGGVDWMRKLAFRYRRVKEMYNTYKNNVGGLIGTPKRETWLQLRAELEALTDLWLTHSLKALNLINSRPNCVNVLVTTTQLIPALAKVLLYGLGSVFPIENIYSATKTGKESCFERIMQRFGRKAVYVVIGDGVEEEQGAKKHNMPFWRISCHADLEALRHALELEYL
# Target sequence (Q15475 whole entry, looked up): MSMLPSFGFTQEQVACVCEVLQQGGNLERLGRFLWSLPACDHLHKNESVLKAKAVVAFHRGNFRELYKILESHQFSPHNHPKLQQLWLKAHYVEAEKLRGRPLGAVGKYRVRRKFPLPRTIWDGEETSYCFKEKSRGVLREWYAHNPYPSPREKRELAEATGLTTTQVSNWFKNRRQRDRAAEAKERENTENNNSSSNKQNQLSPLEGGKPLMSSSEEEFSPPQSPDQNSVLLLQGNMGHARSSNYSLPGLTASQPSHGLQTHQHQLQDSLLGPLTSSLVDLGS
#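 GST-Six1 + His-Eya2 (5X stock: 250/500 nM); Tris pH 8.0, 300 mM NaCl, 0.05% BSA, 0.02% Tween 20; GSH donor/Ni acceptor beads; 1 h 37 °C dark; AlphaScreen readout.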
# G9a inh: inhibitors of human histone lysine methyltransferase G9a; Q96KQ7; G9a H3K9 monomethylation, AlphaScreen, 2 h; Potency, µM (titrated, usually from 102 µM), for inactives: top-dose activity, negative = inhibition, hits mostly inhibitors; 350,000 compounds, 8.8% hits; note: potency is the fitted concentration of half-maximal effect; % is set by controls: 0 for no effect and ±100 for the full control effect; nearly all actives have a fitted effect of over 75% in size
#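 G9a (20 nM) was preincubated 15 min with compound, then reacted 2 h at room temperature with 500 nM biotin-H3K9 peptide and 20 µM SAM. Monomethyl-H3K9 detected by AlphaScreen using anti-H3K9me1 antibody.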
# BAZ2B inh: BAZ2B (human) inhibition. 360,000 compounds, 4.4% hits. Potency, µM (series often up to 114 µM), for inactives: at the highest dose activity change, negative = inhibition, most hits filed as inhibitors. AlphaScreen BAZ2B-H3K14Ac peptide displacement. AID 504333. Q9UIF8; note: potency is the fitted concentration of half-maximal effect; % is set by controls: 0 for no effect and ±100 for the full control effect; nearly all actives have a fitted effect of over 60% in size
#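 BAZ2B 50 nM plus b-H3(5-23)K14Ac 50 nM, PBS pH 7.4/0.01% Tween-20, 30 min RT; compound added (max 110 uM), 30 min RT; streptavidin donor/Ni-chelate acceptor beads 10 ug/mL final, 20 min dark; AlphaScreen read.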
# HP1b binding inh: inhibitors of HP1-beta chromodomain binding to methylated histone tails | AlphaScreen HP1-beta / biotin-H3K9me3 peptide binding | 390,000 compounds, 0.56% hits | Potency, µM (titrated, usually from 114 µM), inactives show at the top dose activity change, negative = inhibition, usual class: inhibitors | AID 540317; note: potency is the fitted concentration of half-maximal effect; nearly all actives have a fitted effect of over 70% in size
#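 Compound inhibition of the preformed complex between 50 nM HP1-beta and 50 nM biotinylated H3K9me3 peptide was read by AlphaScreen. Buffer was PBS pH 7.4 with 0.01% Tween-20. Incubations ran 30 min at room temperature, with 10 ug/mL donor/acceptor beads.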
# CtBP-E1A blk: CtBP/E1A binding inhibition; AlphaScreen GST-E1A/His-CtBP binding, 1536-well; hits give low values; activity change, % (test concentration not listed); AID 651724; 340,000 compounds, 0.49% hits; in the data active = activity change below about -65%; inconclusive = mostly about -30% to -63%; note: % is set by controls: 0 for no effect and ±100 for the full control effect
#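 AlphaScreen with 125 nM GST-E1A and 125 nM His-CtBP (5X stocks) in Tris pH 8.0, 300 mM NaCl, BSA, Tween 20, TCEP. Compounds preincubated 2 h at 37 deg C, then glutathione donor/nickel acceptor beads added for 1 h at 37 deg C in dark.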
# Numbers without * were called inactive; u = inconclusive; x = no result shown; [ ] = dose if it differs, or a comment. Sampled rows, rich in hits. Any-hit rate of the full collection: about 10%. Unless noted, calls come from the whole dose curve; as a rule, active = well fitted inhibition curve with a large enough effect; inconclusive = small, poorly fitted or top-dose-only effect; inactive = no such curve, though single readings can be large or run the other way.
SMILES,JMJD2A Tudor,Six1-Eya2 inh,G9a inh,BAZ2B inh,HP1b binding inh,CtBP-E1A blk
CCc1cc(=O)[nH]c(-n2[nH]c(-c3ccccc3)cc2=O)n1,-10%,-7,-4%,-1%,30%,-10
O=C(NN=Cc1c(O)ccc2ccccc12)c1ccncc1,79µM*,-89*,x,x,24%,u
COc1cccc(C(=O)Nc2cc(-c3cn4cccnc4n3)ccc2C)c1OC,-18%,x,12%[59 µM],3%,18%[57 µM],x
Cc1cccc(N=Nc2c(N)n[nH]c2N)c1,u,-3,-12%,40µM*,-17%,x
O=C(Nc1ccc2oc(-c3ccncc3)nc2c1)c1cccs1,-33%,-3,-26%[12.7 µM],56µM*,49%,-4
COC(=O)c1ccc(C2c3c(oc4ccc(Cl)cc4c3=O)C(=O)N2CCN2CCOCC2)cc1 (centres undefined),-13%,-9,20µM*,-11%,36%,-5
O=C(N/N=C\c1c(O)ccc2ccccc12)c1ccc(O)cc1,u,-65*,x,-5%,0%,u
COC(=O)CC1C(=O)NCCN1C(=S)NC(=O)C(c1ccccc1)c1ccccc1 (centres undefined),u,3,u,11%,12%,5
CC1=CC(=O)C2=C(C)CC[C@@H]3[C@@H](OC(=O)[C@H]3C)[C@H]12,x,x,22%[21.5 µM],x,x,x
Cc1ccc(S(=O)(=O)NCCc2csc3nc(-c4ccccc4C)nn23)cc1,-2%,x,1%[59 µM],8%,19%,x
CCC(=O)Nc1ccc(-c2nnc(SCC(=O)Nc3nccs3)n2C)cc1,89µM*,5,40µM*,-5%,27%,-4
CCC(C)NC(=O)C1CCN(S(=O)(=O)c2ccc3c(ccn3CC)c2)CC1 (centres undefined),4%,x,0%[59 µM],-2%,27%[57 µM],x
COc1ccc(C(C#N)=C2C=C(Cl)C(=NO)C=C2Cl)cc1,x,-8,x,x,x,-11
CCC(=O)N1CCc2cc(Br)cc(S(=O)(=O)N3CCCC(C(=O)NCc4cccc(OC)c4)C3)c21 (centres undefined),-23%,x,-6%[59 µM],2%,29%,x
O=C(c1cc2nc(-c3ccco3)cc(C(F)(F)F)n2n1)N1CCCCCC1,6%,7,u,x,31%,0
CC(C)(C)c1nnc(N/N=C/c2cc(Br)ccc2O)n(N)c1=O,22µM*,-90*,5%[59 µM],18µM*,6%,-94*
CCOCCCNC(=O)C(c1ccc(C)cc1)N(Cc1ccc2c(c1)OCO2)C(=O)c1ccc(NC(C)=O)cc1 (centres undefined),-5%,x,7%[59 µM],5%,24%,x
Cc1ccc(Nc2c(-c3ccsc3)nc3cccc(C)n23)cc1,50µM*,x,u,u,u,x
COc1ccc(-c2cc3nccc(-c4cc(Cl)c(C)cc4O)n3n2)cc1,-29%,x,0%[59 µM],-6%,10%,x
CCC(C)Sc1nc(O)cc(=O)[nH]1 (centres undefined),-1%,5,-5%[59 µM],7%,25%,2
CCOc1ccc2ncc3c(-c4ccccc4)nn(CC(=O)Nc4cccc(F)c4)c3c2c1,-7%,x,6%[59 µM],-10%,42%,x
COc1cccc(CNC(=O)Nc2cc(C(=O)NCc3cccc(F)c3)ccc2N2CCCC2)c1,-9%,x,-3%[59 µM],-13%,15%,x
N#C/C(=C/c1cn(CC(=O)O)c2ccccc12)C(=O)NCc1ccccc1,-4%,-3,56µM*,u,34%,-1
COc1ccc(C(=O)NCC(c2ccc3c(c2)OCO3)N2CCN(c3ccc(OC)cc3)CC2)cc1 (centres undefined),u,u,6.3µM*,u,2%,-7
Cc1cccc(C)c1NC(=O)c1ccc(-c2ccc(Cl)cc2Cl)o1,-19%,2,-29%,-6%,41%,-2
SMILES,JMJD2A Tudor,Six1-Eya2 inh,G9a inh,BAZ2B inh,HP1b binding inh,CtBP-E1A blk
Cc1ccc(S(=O)(=O)NCc2cc(=O)n(C)c(=O)n2C)cc1C,-14%,2,-17%,-4%,34%,0
CCc1cccc(NC(=O)c2ccc3c(c2)c(C)c(C)n3Cc2ccc(F)cc2)c1,-33%,x,-11%[59 µM],-22%,-4%,x
Cc1oc2c(c1C(=O)c1ccccc1)C(=O)C(=O)c1ccccc1-2,u,u,u,45µM*,-29%,u
Cc1ccccc1-c1nsc(SCC(=O)NCc2ccc3c(c2)OCO3)n1,-17%,-5,35µM*,-3%,-7%,-1
Cc1cc(C)cc(-n2ccn(Cc3ccc(F)cc3)c(=O)c2=O)c1,3%,x,-8%[59 µM],-10%,16%,x
COc1ccc(OC)c(/C=C2\NC(=O)NC2=O)c1,-3%,1,-1%,6%,30%,1
COc1cc(C)ccc1OCCOc1cc(C)ccc1Cl,-27%[11.4 µM],39,u,u,31%,36
CC(=O)C1=C(O)C(=O)N(Cc2ccccc2)C1c1ccccc1F (centres undefined),-20%,-6,u,-35%,26%,0
CC(=O)c1c(C)[nH]c(C(=O)Nc2ccc(Cl)c(S(=O)(=O)N(C)C)c2)c1C,-35%,-1,-21%,u,15%,x
Cc1ccc(C)c(NC(=O)CCCn2c(C)c3cnn(-c4ccccc4)c(=O)c3c2C)c1,-34%,x,-1%[59 µM],-34%,16%,x
Cc1ccc(S(=O)(=O)NCCC(=O)Nc2ccc(C)cc2C(=O)c2ccccc2)cc1,50µM*,-10,5%[59 µM],-32%,-7%,1
Clc1ccccc1Cc1cn2cc(-c3ccccc3)nc2s1,-4%,x,1%[59 µM],-2%,30%,x
Cc1cc(C)cc(NC(=O)CN2C(=O)c3ccccc3Sc3ccc(C(=O)N4CCCC4)cc32)c1,-19%,x,u,-8%,-23%,x
CCCCOC(=O)CSC1=C(C#N)C(c2ccccc2OCC)C(C#N)C(=O)N1 (centres undefined),-36%,-16,29%[0.501 µM],50µM*,-3%,-6
CCc1cccc(C)c1NC(=O)CSc1nc2c(c(=O)[nH]1)CCC2,-9%,x,-29%[59 µM],-13%,21%,x
COC(=S)N/C(=N\S(=O)(=O)c1ccc(Cl)cc1)c1ccccc1,-26%,2,25µM*,-21%,-15%,2
CC(=O)c1sc(-c2ccccn2)nc1C,x,x,35µM*,6%,x,x
